# In the library only some 22% were active in any assay of this set; here they are far more common.
# CYP2C9 activ: increases human cytochrome P450 2C9 activity | hit rate 1.4% among 96,000 | AID 1024 | recombinant CYP2C9, luciferin-H conversion, luminescence; hits give high values; factor 1 = untreated enzyme, 0 = blocked | activation factor at 5 µM;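 active = activation factor of 2 or more for CYP2C9 at a 5 µM dose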;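 also: 0 = sulfaphenazole-blocked wells and 1 = vehicle-only wells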
# Target sequence (P11712 whole entry, looked up): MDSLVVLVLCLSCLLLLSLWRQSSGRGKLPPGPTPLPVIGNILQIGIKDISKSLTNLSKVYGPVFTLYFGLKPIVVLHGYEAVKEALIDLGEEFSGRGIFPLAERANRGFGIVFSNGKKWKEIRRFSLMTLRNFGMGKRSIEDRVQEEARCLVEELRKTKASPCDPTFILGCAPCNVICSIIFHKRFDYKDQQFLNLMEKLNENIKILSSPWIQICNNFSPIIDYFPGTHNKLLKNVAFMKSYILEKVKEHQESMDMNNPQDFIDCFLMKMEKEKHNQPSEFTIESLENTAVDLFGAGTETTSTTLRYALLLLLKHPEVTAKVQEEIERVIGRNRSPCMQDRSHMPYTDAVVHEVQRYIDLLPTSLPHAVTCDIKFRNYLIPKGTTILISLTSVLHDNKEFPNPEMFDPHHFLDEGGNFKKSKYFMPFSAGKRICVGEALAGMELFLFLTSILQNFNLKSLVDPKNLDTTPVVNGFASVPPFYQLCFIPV
# CYP2C19 inh: blocks human cytochrome P450 2C19; P33261; CYP2C19 Supersomes, luciferin-H EGE luminescence, 30 min; inhibition, % at 5 µM; hit rate 21% among 96,000;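 active = CYP2C19 inhibition above a set limit at 5 µM in the primary screen, cut at about 50% in these data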;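 also: plate controls were negative control wells for no effect and 2.5 mM tranylcypromine positive control for full effect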
# Measles CPE: protection of cells from measles virus | Measles virus-infected cells, CPE protection, absorbance | protection (pct of control), % at 4 µM | hit rate 1.5% among 140,000; in the data active = protection mostly above about 24%, no sharp cut-off; inactive = mostly below about 26%
# CYP2C9 inhib: blocks human cytochrome P450 2C9. P11712. CYP2C9 Supersomes, luciferin-H conversion, luminescence. inhibition, % at 5 µM. hit rate 20% among 96,000. AID 777;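 active = blocking of liver enzyme CYP2C9 beyond about 50% at 5 µM, limit read from the data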
# CYP2C19 activ: increases human CYP2C19 enzyme activity. P33261. recombinant CYP2C19, luciferin-H EGE luminescence; hits give high values; 0 = fully inhibited enzyme, 1 = untreated enzyme. activation factor at 5 µM. 96,000 tested, under 10 active;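 active = activation factor of at least 2 at 5 µM in the primary screen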;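 also: 0 = wells with 2.5 mM tranylcypromine and 1 = vehicle-only wells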
# An asterisk follows results filed as active; . = no result shown.
SMILES,CYP2C9 activ,CYP2C19 inh,Measles CPE,CYP2C9 inhib,CYP2C19 activ
Cc1ccc(NC2=CC(=O)CC(c3ccc(Cl)cc3)C2)cc1 (configuration not stated),.,.,6,.,.
CC1(C)C(=O)C2(CCCC2)C(=O)OC1c1ccco1 (configuration not stated),0.8,64*,15,20,0.4
Oc1cccc2ccc(Nc3ccccn3)nc12,1,0,1,0,1
CSc1ccc(Cl)c(C(=O)NCC(C)C)c1,0.8,13,1,19,0.9
CC(C)c1nnc(NC(=O)CSc2ccccc2)s1,0.4,63*,5,62*,0.4
COCP(=O)(c1ccccc1)c1ccccc1,1,7,4,-1,0.9
Cc1nnc(NC(=O)CSc2nccn2C)s1,.,.,21,.,.
CSc1nc(-c2ccco2)nn1S(=O)(=O)c1ccc(C)cc1,0.3,68*,5,70*,0.3
C/C(O)=C\c1nc2ccccc2oc1=O,1.1,-12,28*,-14,1.1
CCC(=O)Nc1cc(-c2nn(C)c(=O)c3ccccc23)ccc1N1CCOCC1,0.4,34,16,62*,0.7
CCCCCCOC1(c2ccccc2)OC(=O)c2ccccc21 (configuration not stated),0.4,56*,10,62*,0.4
CCn1c(N)c(C(=O)NCc2ccc3c(c2)OCO3)sc1=S,0.4,51*,5,63*,0.5
COc1ccc(CN(C)c2ncnc(N)n2)cc1,0.9,78*,1,11,0.2
N#CCC(=O)N/N=C/c1ccc(Sc2nc3ccccc3s2)o1,0.8,78*,4,18,0.2
CCN(CC)C(=O)Oc1cc(=O)n(C)c2ccccc12,.,.,16,.,.
CC(C)CC1C(C#N)=C(N)Oc2n[nH]c(-c3cccs3)c21 (configuration not stated),0.8,67*,19,22,0.3
Cc1cc(C)n(-c2nc(NCCC(C)C)c3c4c(sc3n2)COC(C)(C)C4)n1,0.7,9,2,30,0.9
Cc1ccc(N(C(=O)CCC(=O)Nc2cc(C)on2)C(C(=O)NC2CCCC2)c2cccs2)cc1 (configuration not stated),0.1,95*,9,89*,0.1
O=C(c1cc2nc(-c3cccs3)cc(C(F)(F)F)n2n1)N1CCCc2ccccc21,0.9,14,15,10,0.9
NS(=O)(=O)c1cccnc1Nc1ccc(Cl)c(Cl)c1,0.6,50,5,43,0.5
CCOC(=O)c1c(OCC)[nH]c2c1cc(O)c1ccccc12,0.5,30,17,46,0.7
Cc1ccc(NS(=O)(=O)c2ccc(NS(=O)(=O)c3cccs3)cc2)cc1,0.1,50,24,87*,0.5
CCCNCc1cc(Cl)c(OCC)c(Cl)c1,.,.,8,.,.
CCn1nnnc1SCC(=O)c1cccc(OC)c1,0.6,76*,14,42,0.2
COC(=O)c1[nH]c2ccc(C)cc2c1NC(=O)CN1CCc2cc(OC)c(OC)cc2C1,0.2,67*,8,81*,0.3
SMILES,CYP2C9 activ,CYP2C19 inh,Measles CPE,CYP2C9 inhib,CYP2C19 activ
COC(=O)c1cc(Br)c(=O)n(CC(C)C)c1,0.9,27,11,6,0.7
COc1cc2c(C(=O)NCc3ccc(C)o3)cn(CC(C)C)c(=O)c2cc1OC,0.9,8,7,11,0.9
CC(=O)c1c(C)[nH]c(C(=O)NCCC2=CCCCC2)c1C,0.7,14,12,34,0.9
CCN(CC)C(=O)C1CCN(S(=O)(=O)c2cccc3nonc23)CC1,1.7,65*,1,-70,0.3
Cc1ccc(NC(=O)Nc2ncccc2C)cc1,1,21,5,0,0.8
O=C(CSc1nc2ccccc2[nH]1)Nc1ccccc1F,0.2,64*,8,84*,0.4
CCOC(=O)Cn1c(=NC(=O)C(C)(C)C)sc2cc([N+](=O)[O-])ccc21,.,.,3,.,.
C=C(C)CSc1nnc2n(C)c(=O)c3c4c(sc3n12)CCC4,0.4,55*,12,56*,0.5
Cc1nn(Cc2ccc(Cl)c(Cl)c2)c(C)c1NC(=O)c1cc(CC(C)C)on1,0.2,74*,4,82*,0.3
Cn1nnnc1SCC(=O)N1CCc2ccccc2C1,1.2,70*,21,-15,0.3
Cc1cc(C(=O)Cn2nnc3ccccc3c2=O)c(C)n1Cc1cccs1,0.3,97*,9,71*,0
CCOC(=O)c1cnn(-c2ccccc2)c1-n1cccc1C(=O)C(=O)Nc1ccc(OC)cc1,0.2,30,17,80*,0.7
Cc1cc(C)n(-c2ccc(C(=O)Nc3cc(C(F)(F)F)ccc3N3CCOCC3)cc2)n1,0.9,6,4,12,0.9
O=C(CSc1nncn1-c1ccccc1)Nc1cccc(S(=O)(=O)N2CCCCC2)c1,.,.,9,.,.
CCOC(=O)c1cc(C#N)c(Oc2ccccc2OC)nc1-c1ccccc1,0.4,42,6,64*,0.6
C/C(CC(=O)Nc1ccc(N(C)C)cc1)=N\NC(=O)c1cnccn1,.,.,37,.,.
O=C(COC(=O)CNC(=O)c1ccccc1)Nc1cccc(Br)c1,.,.,22,.,.
Cc1nn(C)c(C)c1NC(=O)CSc1nc(C2CC2)nc2c1cnn2-c1ccccc1,0.6,1,62*,44,1
O=C(NCCc1cn2ccccc2n1)c1ccccc1F,0.9,18,7,8,0.8
Cc1nnc2sc(-c3ccc(NC(=O)CSc4ccc(Cl)cc4)cc3)nn12,.,.,9,.,.
COC(=O)C1=C(C)N(c2cccc(C(C)=O)c2)C(=O)C1,1.1,9,22,-13,0.9
Cc1ccc2c(c1)nnn2C1CCN(C(=O)C23CC4CC(CC(C4)C2)C3)CC1,.,.,7,.,.
Cc1ccc([N+](=O)[O-])cc1N=C(c1cccc(Br)c1)N1CCOCC1,0.5,64*,8,52*,0.4
Cc1nc(SCC(=O)N2CCN(C(=O)c3ccco3)CC2)c2c(C)c(C)sc2n1,0.3,51*,5,73*,0.5
C#CCOC(=O)Nc1ccc(=O)n(Cc2c(Cl)cccc2Cl)c1,0.3,54*,4,69*,0.5

# Source: PubChem
